ASM inhibitor – human S-ASM enzyme inhibition | P17405 | placental ASM, HMU-PC fluorogenic substrate, 60 min | Potency, µM (series often up to 57.5 µM), actives largely listed as inhibitors | hit rate 0.006% among 340,000 | AID 504937
Target sequence (P17405 47-631 limits assumed): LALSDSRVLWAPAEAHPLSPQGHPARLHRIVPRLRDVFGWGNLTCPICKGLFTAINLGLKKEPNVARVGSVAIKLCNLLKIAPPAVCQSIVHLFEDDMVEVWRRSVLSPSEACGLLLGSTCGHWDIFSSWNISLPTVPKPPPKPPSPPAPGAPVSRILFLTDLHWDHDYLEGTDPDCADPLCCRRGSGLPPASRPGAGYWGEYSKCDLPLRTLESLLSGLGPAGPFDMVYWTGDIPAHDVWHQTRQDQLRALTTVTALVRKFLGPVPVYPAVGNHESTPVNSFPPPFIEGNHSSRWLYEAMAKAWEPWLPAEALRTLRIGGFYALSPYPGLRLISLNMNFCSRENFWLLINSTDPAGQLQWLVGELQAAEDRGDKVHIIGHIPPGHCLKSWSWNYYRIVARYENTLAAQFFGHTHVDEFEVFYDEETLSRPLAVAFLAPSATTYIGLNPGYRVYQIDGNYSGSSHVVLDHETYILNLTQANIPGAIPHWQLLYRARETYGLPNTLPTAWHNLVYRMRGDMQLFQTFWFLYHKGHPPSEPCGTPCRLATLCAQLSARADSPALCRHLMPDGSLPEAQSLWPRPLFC
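Human placenta-derived ASM enzyme was preincubated with compound for 10 minutes at room temperature, then given fluorogenic substrate HMU-PC0 (9 uM final) for 60 minutes at 37 °C; a pH 10 stop preceded fluorescence reading at Ex 386/Em 447 nm.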
TGFb inhibitor – inhibitors of TGF-b signaling; AID 588855; hit rate 1.2% among 410,000; HepG2 CAGA-GFP TGF-b/SMAD3 reporter, GFP fluorescence, 18 h; TGF-beta stimulated, 500 pg/mL final; Potency, µM (series often up to 46.1 µM), most hits filed as inhibitors; note: nearly all actives have a fitted effect of over 65% in size
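Cell-based qHTS in HEPG2 carrying a CAGA-GFP Smad reporter; compounds added before 500 pg/mL final TGF-beta, 18 h incubation at 37 degrees C, GFP fluorescence quantified per cell by imaging cytometry.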
HepG2 tox – counter-screen for TGF-b inhibitors: cytotoxicity in HepG2 cells | AID 588856 | Potency, µM (doses to about 46.1 µM), actives largely listed as cytotoxic | hit rate 0.76% among 410,000 | HepG2 CAGA-GFP viability, ATP luminescence, 18 h
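HepG2 CAGA-GFP cells (1000/well, DMEM with 1% FBS) received compound, then TGF-beta at 500 pg/mL final, and were incubated 18 hours at 37 degrees C. Viability was read by CellTiter-Glo luminescence. Media-only wells were set as complete cell-killing and DMSO as no toxicity.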
IL1B secr inh – inflammasome signaling inhibition, IL-1 beta readout; hit rate 4.7% among 360,000; THP-1 LPS/ATP IL-1B secretion, AlphaLISA, 16 h; stronger effect = lower value; AID 743279; activity change, % at 57.5 µM; in the data active = activity change below about -50%; inconclusive = mostly about -30% to -49%
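THP-1 cells pretreated 1 hr with compounds (up to 57.5 uM final), then stimulated with LPS (250 ng/mL final) plus ATP (1.25 mM final); secreted IL-1B measured by AlphaLISA after 16 hr, decreased signal indicating inhibition.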
TDP1 cell noCPT – qHTS for Inhibitors of human tyrosyl-DNA phosphodiesterase 1 (TDP1): qHTS in cells in absence of CPT; DT40 Tdp1-/- hTDP1 cells, no CPT, ATP luminescence, 48 h; Potency, µM (highest dose often 46.2 µM), most hits filed as inhibitors; hit rate 15% among 420,000; AID 686978, 2013; note: nearly all actives have a fitted effect of over 55% in size
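Growth kinetics read by CellTiter-Glo luminescence after ≥48 hr at 37 °C. Cells: DT40 Tdp1-/- stably carrying human TDP1, 400 per well, compound exposure in the absence of CPT (DMSO vehicle).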
DT40 TDP1 CPT – growth inhibition of DT40 Tdp1-/-;hTDP1 cells with camptothecin (screen for TDP1 inhibitors). hit rate 12% among 420,000. Potency, µM (highest dose often 46.2 µM), usual class: inhibitors. chicken DT40 Tdp1-/-;hTDP1 cells + 20 nM CPT, ATP luminescence, 48 h; note: nearly all actives have a fitted effect of over 55% in size
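Chicken DT40 Tdp1-/- cells stably complemented with human TDP1 were seeded at 400 cells/well in medium containing 20 nM camptothecin, exposed to pin-transferred compounds, and grown at 37 °C for at least 48 hr. Viability was read as ATP luminescence.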
Hits are given with their value; 0 = inactive; ? = inconclusive; - = no result shown; ! = not active in a repeat. In the library only some 19% were active in any assay of this set; here they are far more common. Unless noted, calls come from the whole dose curve; as a rule, active = well fitted curve in the direction sought with a large enough effect; inconclusive = small, poorly fitted or top-dose-only effect, or another doubt; inactive = no such curve, though single readings can be large; an effect the other way counts as inactive or inconclusive.

SMILES	ASM inhibitor	TGFb inhibitor	HepG2 tox	IL1B secr inh	TDP1 cell noCPT	DT40 TDP1 CPT
Nc1c(C(=O)NCc2ccco2)c2nc3ccccc3nc2n1CCN1CCOCC1	0	0	0	0	?	?
c1cc2cc(c1)C[n+]1ccc(c3ccccc31)NCc1ccc(cc1)CNc1cc[n+](c3ccccc13)C2	-	-	-	-	6.7µM	9.4µM
O=C1CC(N2CC2)C(=O)N1c1ccccc1 (stereo unspecified)	-	0	0	0	0	0
N#Cc1cc2c(nc1SCC(=O)Nc1ccc(C(F)(F)F)cc1)C1CCN2CC1	-	?	0	-	23µM	13µM
COc1cc2[nH]c(=O)n(-c3cccc(Cl)c3)c(=O)c2cc1OC	0	0	0	0	0	0
CC(Oc1ccc(Br)cc1)C(=O)N(Cc1nc(-c2ccccc2)no1)C(C)C (stereo unspecified)	-	?	0	-	?	?
CC(O)(CS(=O)(=O)c1ccc(F)cc1)C(=O)Nc1ccc(C#N)c(C(F)(F)F)c1 (stereo unspecified)	-	-	-	-	10.6µM	15µM
CC1CCC(NC(=O)CNC(=S)N2CC3CC(C2)c2cccc(=O)n2C3)CC1 (stereo unspecified)	0	0	0	0	0	0
COc1ccc(Sc2cnn(-c3ccccc3)c(=O)c2Cl)cc1	0	0	0	?	?	?
CC(=O)OC1CC(OC2C(O)CC(OC3C(O)CC(OC4CCC5(C)C(CCC6C5CCC5(C)C(C7=CC(=O)OC7)CCC65O)C4)OC3C)OC2C)OC(C)C1OC1OC(CO)C(O)C(O)C1O (stereo unspecified)	0	?	0	-71	0.41µM	0.58µM
Cc1cccc(-n2nc(C)c(C(=O)N3CCN(c4ccccc4)CC3)c2-n2cccc2)c1	-	?	0	-	21µM	16µM
CCCC(=O)NC(Oc1ccccc1Cl)C(Cl)(Cl)Cl (stereo unspecified)	0	0	0	0	0	0
COc1cc([C@@H]2c3cc4c(cc3C(O[C@@H]3O[C@@H]5CO[C@@H](C)O[C@H]5[C@H](O)[C@H]3O)C3COC(=O)[C@@H]32)OCO4)cc(OC)c1OP(=O)(O)O (stereo partly specified)	-	-	-	-	0.3µM	0.21µM
COc1ccc(OCC#CCN2CCNCC2)cc1	0	0	0	0	0	0
C[C@@H]1CN([C@@H](C)CO)C(=O)CCCn2nncc2CO[C@H]1CN(C)C(=O)Oc1ccc2ccccc2c1	-	0	0	0	0	0
O=C1/C(=C/c2ccc(N(CCCl)CCCl)cc2)Cc2ccccc21	-	0	0	-	7.94µM	4.47µM
O=C1C(Cl)=CC(=Nc2ccc(O)cc2)C=C1Cl	0	?	0	?	2.59µM	1.3µM
N#Cc1cc2c(nc1SCC(=O)Nc1cc(Cl)ccc1Cl)C1CCN2CC1	0	?	0	0	?	18µM
COc1ccc(-n2c(-c3ccc(C)cc3)nc3ccccc3c2=O)cc1	0	0	0	0	15µM	15µM
CN1CCC(O)(c2ccccc2)C(C(=O)c2ccccc2)C1 (stereo unspecified)	0	?	0	0	18µM	9.2µM
CCOC(=O)Cn1c(=O)oc2cc(S(=O)(=O)Nc3cc(OC)cc(OC)c3)ccc21	-	?	0	-	20.6µM	16.4µM
CC(=NCc1ccc2c(c1)OCO2)c1c(O)n(C)c(=O)n(C)c1=O	0	0	0	0	?	?
CC(N)Cc1ccc2c(c1)OCO2 (stereo unspecified)	-	-	-	-	0	0
O=c1[nH]/c(=C\c2ccc(N(CCCl)CCCl)cc2)c(=O)[nH]/c1=C\c1ccc(N(CCCl)CCCl)cc1	-	0	0	-	?	3.16µM
COc1cc(/C=N/Nc2ccc(S(N)(=O)=O)cc2)cc(OC)c1OC	0	0	0	0	21µM	?
SMILES	ASM inhibitor	TGFb inhibitor	HepG2 tox	IL1B secr inh	TDP1 cell noCPT	DT40 TDP1 CPT
COc1cc(C(=O)N2Cc3ccccc3-n3nncc3C2)cc(OC)c1OC	-	0	0	0	0	0
CCOc1cc(CNCCc2c[nH]c3ccccc23)cc(Cl)c1OCC	0	?	0	-97	18µM	16µM
CNCC[C@@H](Oc1ccc(C(F)(F)F)cc1)c1ccccc1	0	0	0	-	?	?
Cn1c(=O)n(C)c2cc(CNCCc3ccccc3F)ccc21	-	0	0	-	?	?
C/C(=N\NC(=O)c1ccccc1)c1c(O)n(Cc2ccccc2)c(=O)[nH]c1=O	0	0	0	0	0	0
CN1C(=O)C[N+]([O-])=C(c2ccccc2)c2cc(Cl)ccc21	0	0	0	0	0	0
CN[C@H](C)CCC=C(C)C	-	?	0	-	?	?
CN1CCC(O)(c2ccccc2)C2CCCC21 (stereo unspecified)	0	0	0	0	0	0
N[C@H](CCCCCP(=O)(O)O)C(=O)O	-	-	-	-	0	0
CCC(=O)O[C@H]1[C@@H](N2CCCCC2)C[C@H]2[C@@H]3CC[C@H]4C[C@H](OC(C)=O)[C@@H](N5CCCCC5)C[C@]4(C)[C@H]3CC[C@@]21C	-	-	-	-	6.68µM	7.5µM
Nc1c(Br)cc2c3c(cccc13)-c1ccccc1-2	0	0	16µM	0	5.2µM	8.2µM
O=c1cc(CN2CC=C(c3ccccc3)CC2)c2c(ccc3ccccc32)o1	0	0	0	0	21µM	?
[S]=[Sb](=[S])[S][Sb](=[S])=[S]	-	-	-	-	0	0
CC(C)NC1C2CCC(CC2)C1(O)c1ccc(Cl)c(Cl)c1 (stereo unspecified)	-	0	0	0	?	?
CCCOC(=O)C1=C(C)CS[C@@H]2[C@H](NC(=O)COc3ccccc3)C(=O)N12	-	0	0	-	?	20µM
CCCCCn1c(SCCCC)nc2c1c(=O)[nH]c(=O)n2C	0	0	0	0	?	?
COc1cccc(OC)c1C1=NCC(=O)Nc2c1oc1ccc(Br)cc21	0	16µM	0	0	0.92µM	0.92µM
C[C@@H](N)C(=O)c1ccccc1	-	-	-	-	0	0
